PABP FP inh – PABP-poly(A) binding inhibition; P11940; PABP-poly(A) RNA binding, fluorescence polarization; inhibition, % at 35 µM; 290,000 compounds, 1% hits;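 note: calls also rest on retests at 20 µM and on dose response follow-up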
PABP1 MLLE inh – inhibitors of microRNA-mediated deadenylation, human PABP1 MLLE binding | P11940 | GST-MLLE / FITC-PAM2 fluorescence polarization | inhibition, % at 20 µM | 360,000 compounds, 0.36% hits | AID 588489; in the data active = inhibition above about 35%, passing the limit was not always enough;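 note: plate controls were DMSO wells with GST-MLLE for no effect and wells lacking GST-MLLE protein for full effect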
UBC9 SUMO inh – SUMOylation inhibition; HTRF SUMOylation assay, SAE1/SAE2 + UBC9, in vitro; inhibition, % at 35 µM; P63279; 290,000 compounds, 0.36% hits; in the data active = inhibition above about 50%, passing the limit was not always enough
Target sequence (P63279 whole entry, looked up): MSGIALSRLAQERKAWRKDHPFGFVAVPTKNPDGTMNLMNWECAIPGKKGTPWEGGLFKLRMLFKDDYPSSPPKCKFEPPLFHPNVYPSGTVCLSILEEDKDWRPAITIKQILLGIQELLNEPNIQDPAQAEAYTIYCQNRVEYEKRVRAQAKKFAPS
Efflux pump mplx – antifungal efflux pump inhibition, Nile Red retention; 330,000 compounds, 0.44% hits; S. cerevisiae Candida pump triplex; inhibition, % at 10 µM;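 active = plate passing quality check with inhibition over a set limit, or well fluorescence over plate mean plus 4 SD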;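 note: Nile Red retained in pooled yeast measured as flow cytometry median fluorescence; 0% = buffer negative control and 100% = Enniatin B positive control; higher means more Nile Red kept so more efflux inhibition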
ALR H2O2 inh – inhibitors of human sulfhydryl oxidase ALR | inhibition, % (no concentration beside the values) | purified ALR, DTT oxidation, H2O2 HRP-luminol luminescence | 290,000 compounds, 3.8% hits;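 active = mean replicate inhibition above about 79%, with every replicate also reaching it, limit read from the data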
Target sequence (P55789 whole entry, looked up): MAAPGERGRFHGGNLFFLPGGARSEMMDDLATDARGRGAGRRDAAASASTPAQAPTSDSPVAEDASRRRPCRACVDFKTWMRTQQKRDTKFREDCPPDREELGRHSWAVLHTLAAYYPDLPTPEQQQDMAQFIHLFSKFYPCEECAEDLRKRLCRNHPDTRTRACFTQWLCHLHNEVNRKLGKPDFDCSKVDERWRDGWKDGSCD
eIF4H FP inh – inhibitors of RNA binding by human eIF4H. eIF4H fluorescence polarization binding assay. inhibition, % at 35 µM. 290,000 compounds, 0.94% hits. AID 2012;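 note: calls also rest on retests at 20 µM and on dose response follow-up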
Numbers without * were called inactive; ? = inconclusive; . = no result given; + = active, no number. An excerpt weighted towards active compounds, which were near 4.7% of everything screened. Unless noted, the rule behind the calls is not given here.

SMILES	PABP FP inh	PABP1 MLLE inh	UBC9 SUMO inh	Efflux pump mplx	ALR H2O2 inh	eIF4H FP inh
Cc1ccc(C2=CSC3=NNC4(CCCCC4)NN23)cc1	?	7.1	5.2	0.0	99.6*	-2.7
O=C(O)CCCC(=O)N1CCN(c2nc(-c3ccccc3)c3ccccc3n2)CC1	6.1	-0.6	30.2	0.0	77.4*	6.6
CCc1ccc(-c2cc(C(F)(F)F)n3nc(C(=O)Nc4c(C)nn(Cc5ccc(F)cc5)c4C)cc3n2)s1	4.0	13.7	19.8	-3.4	-0.4	4.9
COc1cccc(C(=O)OCC(=O)Nc2cc(C)c(C)cc2[N+](=O)[O-])c1	8.4	6.7	-20.1	0.1	0.6	14.8
COCCNC(=O)C(c1ccc(F)cc1)N(C(=O)CCC(=O)Nc1nccs1)c1ccc(C)cc1 (configuration not stated)	-1.9	4.6	4.0	-0.2	.	-6.8
CCCCCC(=O)N1C[C@H](n2cc(COC(=O)c3ccccc3)nn2)[C@@H](O)C[C@@H]1c1ccc(OC)cc1	.	10.1	.	.	.	.
CC(NC(=O)c1ccc(F)cc1)C(c1cccs1)N1CCN(C)CC1 (configuration not stated)	2.0	-9.3	3.7	-0.2	3.0	-1.8
Cc1cc(-c2n[nH]c(=S)n2Cc2ccco2)nn1C	4.4	-10.5	6.2	0.1	5.6	2.9
Cc1c(C(C)(C)C)c(C=S)n2ccccc12	111.0*	29.5	12.9	-0.1	-14.7	77.3*
COc1ccc(-c2nc(CS(=O)CC(=O)NCC3CCCO3)c(C)o2)cc1 (configuration not stated)	3.2	14.3	9.8	0.0	98.4*	0.2
CC1(C)Oc2ccc(C(=O)N/N=C/c3ccc(O)cc3)cc2NC1=O	6.0	7.8	16.4	-0.1	99.3*	-3.2
C=CCNC(=O)/C(C#N)=C\c1cc(Cl)c(OCC)c(OC)c1	2.1	3.6	-4.2	0.6	98.2*	-21.2
Cc1cc(OCC(=O)NNC(=S)NC(=O)c2ccc(Br)o2)ccc1Cl	-5.5	25.8	-49.6	-0.1	87.9*	4.2
O=C(NCC(c1ccco1)N1CCN(c2ccc(F)cc2)CC1)C(=O)NC1CC1 (configuration not stated)	.	-4.5	.	-0.2	5.6	.
O=C(Nc1ccc(Oc2cccc(C(F)(F)F)c2)nc1)c1ccccc1	-4.1	8.8	26.3	0.1	23.0	-9.7
COc1cc(/C=N/Nc2ncc(C(F)(F)F)cc2Cl)cc(OC)c1O	9.9	9.1	-3.5	-0.1	98.8*	-11.0
CCC(C)NC(=O)c1ccc(CSCc2ccc(Cl)cc2)o1 (configuration not stated)	-5.0	0.7	-3.5	0.0	84.5*	-6.0
COc1ccc(NC2CCCN(C(=O)c3csc(C(C)C)n3)C2)cc1 (configuration not stated)	6.8	-1.6	6.3	0.0	99.5*	-13.7
CC(=O)c1c(N2CCN(c3cccc(Cl)c3)CC2)nc(=S)n(-c2ccccc2)c1C	98.7*	7.4	11.7	-0.1	1.6	84.4*
O=C1NC(Cc2ccccc2)c2nc3ccc(Cl)cc3c(=O)n2-c2ccccc21 (configuration not stated)	.	.	.	0.1	7.7	.
Cc1c(O)ccc2c(CN3CCN(Cc4ccccc4)CC3)cc(=O)oc12	-3.8	5.2	44.0	0.0	.	-13.5
O=C(NCCN1CCCC1=O)C1CCC(=O)N(CCc2cccc(F)c2)C1 (configuration not stated)	2.0	11.3	-19.0	0.0	-21.1	-9.6
COc1ccc(NC(=O)C2CCCN2c2ccc(OC)c(OC)c2)cc1OC (configuration not stated)	14.5	0.5	15.0	0.0	99.0*	1.8
Cc1cc(=O)[nH]c(SCC(=O)Nc2ccc(N3CCCCC3)cc2)n1	.	17.4	.	0.2	92.3*	.
COc1cc(/C=N/NC(=O)C2(O)c3ccccc3-c3ccccc32)ccc1O	4.9	-2.6	-8.1	0.1	99.4*	-1.8
SMILES	PABP FP inh	PABP1 MLLE inh	UBC9 SUMO inh	Efflux pump mplx	ALR H2O2 inh	eIF4H FP inh
Cc1ccc(NC(=O)COC(=O)c2ccccc2F)cc1S(=O)(=O)N1CCCCC1	.	-1.6	.	.	.	.
Cc1ccn2c(=O)nc(SCC(=O)Nc3ccc4c(c3)OCO4)nc2c1	.	-2.9	.	-0.2	?	.
Cc1cccc(C(=O)NC(=S)NNC(=O)Cc2ccccc2)c1	4.0	-2.5	-1.9	0.0	.	9.8
O=C(OCC(=O)N1CCC(Cc2ccccc2)CC1)c1cc(Br)ccc1O	.	-49.1	.	0.0	2.5	.
Oc1ccccc1CNc1cccc2cccnc12	13.9	-7.7	75.8*	-0.2	-125.0	14.7
CCCC(=O)OCCNc1cc(SCc2ccco2)c2nonc2c1[N+](=O)[O-]	+	31.4	89.8*	0.0	-5.3	79.7*
COc1ccc(NC(=O)c2ccc(-c3ccc([N+](=O)[O-])cc3)o2)cc1OC	-8.0	10.3	-2.0	-0.7	-18.2	-12.8
Cc1cc(=O)[nH]c(SCC(=O)Nc2ccc(F)c([N+](=O)[O-])c2)n1	5.8	3.2	-8.3	0.1	97.9*	10.6
CCCN1CCN(C(=O)C(C)n2nc(C)c3sc4ccccc4c3c2=O)CC1 (configuration not stated)	-6.5	-3.6	10.6	-0.2	-2.3	-6.4
O=C(Cc1c(F)cccc1Cl)NNC(=O)Nc1ccc2c(c1)OCO2	6.4	0.0	18.6	-0.2	-8.4	5.4
O=C(N/N=C/c1ccc(N2CCOCC2)cc1)c1ccncc1	.	-11.6	.	-0.1	55.2	.
CCC(=O)N1CCN=C1SCc1ccccc1Cl	-2.1	9.2	-4.1	0.1	99.7*	1.3
CC1CCCCN1CC(=O)Nc1sc2c(c1C#N)CCC2 (configuration not stated)	54.5*	-10.4	32.8	0.1	.	69.3*
COC(=O)NCC(c1ccco1)N1CCN(c2ccccc2)CC1 (configuration not stated)	1.7	-2.9	3.2	0.0	96.4*	-5.8
CCOc1ccc(NC(=O)CSc2nncc(=O)[nH]2)cc1	-0.9	8.4	-3.3	-0.1	99.4*	-6.0
O=C(O)c1ccccc1C(=O)Nc1ccc(Oc2ccccc2)cc1	7.1	-1.6	16.3	0.0	93.6*	-0.2
CCN1CCN(c2cc(-c3ccccc3)nc3cc(-c4cccc(F)c4)nn23)CC1	-11.8	-5.5	1.2	1.3*	-1.1	1.5
CCc1cccc(NC(=O)Cn2c(=O)n(CCC(=O)NCC3CCCO3)c(=O)c3cc(OC)c(OC)cc32)c1 (configuration not stated)	-8.4	-11.5	12.5	-0.6	0.0	-9.9
COc1ccccc1N1CCN(/N=C/c2c(C)nn(-c3ccccc3)c2C)CC1	-9.4	40.5*	-3.4	0.0	25.4	-6.1
Cc1ccccc1Nc1nc(N)[nH]c(=O)c1N=O	.	45.1*	.	.	.	.
O=[N+]([O-])c1cc2c(cc1/C=N/n1c(-c3ccccc3)n[nH]c1=S)OCO2	24.7	-5.4	0.2	-0.1	87.1*	58.6*
CC(=O)N1CCN=C1SCc1ccccc1F	-12.1	6.4	3.6	-0.2	99.0*	-4.1
